Inconclusive results are not listed. Activity calls are given as the source filed them. Unless noted, calls follow the shape of the dose curve; as a rule, active = well fitted curve in the direction sought with a large enough effect in the repeat runs; inconclusive = weak or mixed curves; inactive = no such curve, though single readings can be large; an effect the other way counts as inactive or inconclusive.
How the values were obtained:
[1] = qHTS assay to identify small molecule antagonists of the androgen receptor (AR) signaling pathway using the MDA cell line in the presence of 0.5 nM R1881 - cell viability counter screen (AID 1259242); also: nearly all actives have a fitted effect of over 45% in size
Summary of the method: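 MDA-kb2 cells (MMTV-luciferase, AR/GR responsive) were treated with compounds plus 0.5 nM R1881 (final) for 16 hr at 37C, 0% CO2. Viability was then read in the same wells as live-cell protease fluorescence (CellTiter-Fluor, 30 min).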

[2] = molecular target: Estrogen receptor (Homo sapiens) (UniProt P03372); experiment: qHTS assay to identify small molecule antagonists of the estrogen receptor alpha (ER-alpha) signaling pathway using the BG1 cell line in the presence of 0.1 nM 17-beta-estradiol (AID 1259244); also: nearly all actives have a fitted effect of over 50% in size
Summary of the method: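 VM7Luc4E2 cells (endogenous full-length ER-alpha, 4×ERE-luciferase), kept 5 days in phenol red-free, charcoal-stripped FBS medium; 4,000 cells/well. Compounds added with 0.1 nM (final) 17beta-estradiol, 22 hr at 37C; luminescence read with ONE-Glo after 30 min.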

[3] = qHTS assay to identify small molecule phospholipidosis (PLD) inducers (AID 1259344; active = well fitted curve in the direction sought with a large enough effect; an effect the other way counts as inactive or inconclusive)
Summary of the method: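 HepG2 cells on collagen I, attached 4 h at 37 C, were co-treated with compound and LipidTOX Red dye for 24 h at 37 C, then fixed with paraformaldehyde plus Hoechst 33342 and imaged by high-content microscopy for phospholipid accumulation.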

[4] = qHTS assay to identify small molecule HDAC inhibitors (AID 1259364); also: top concentration of the series differs between compounds; nearly all actives have a fitted effect of over 45% in size
Summary of the method: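 Wild-type HCT-116 cells, plated overnight at 37 C, exposed to compounds 2 hr at 37 C; luminogenic HDAC-Glo substrate then added 30 min at room temperature. Luminescence reports relative endogenous class I/II HDAC activity.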

[5] = qHTS assay to identify small molecule HDAC inhibitors - cell viability counter screen (AID 1259365); also: series mostly up to about 92 µM; nearly all actives have a fitted effect of over 50% in size
Summary of the method: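 Counter screen in wild-type HCT-116 cells: compounds dissolved in DMSO are pin-transferred onto overnight-plated cells and left 2hr at 37C. ATP-based CellTiter-Glo luminescence then measures viable cells.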

[6] = qHTS assay to identify small molecule agonists of the sonic hedgehog signaling (Shh) pathway - cell viability counter screen (AID 1259366); also: nearly all actives have a fitted effect of over 50% in size
Summary of the method: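 Cells are plated at 2,000 per well and left 4hr at 37C, 5% CO2 before compound addition. After 23hr of treatment, CellTiter-Fluor reagent is added for 1hr at 37C and fluorescence is measured.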

[7] = qHTS assay to identify small molecule antagonists of the sonic hedgehog signaling (Shh) pathway - cell viability counter screen (AID 1259367); also: nearly all actives have a fitted effect of over 55% in size
Summary of the method: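 NIH/3T3-derived Gli1-Luc reporter cells (2,000 per well) rested 4 hr at 37 C, then received DMSO compounds plus conditioned medium. After 23 hr of treatment, CellTiter-Fluor was added for 1 hr at 37C and fluorescence read.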

[8] = qHTS assay to identify small molecule agonists of the sonic hedgehog signaling (Shh) pathway (AID 1259368; calls by dose curve;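 also: NIH/3T3-derived 3T3Gli1-Luc cells carrying a stable Gli1-driven firefly luciferase reporter; series mostly up to about 92 µM; nearly all actives have a fitted effect of over 15% in size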)
Summary of the method: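 NIH/3T3-derived 3T3Gli1-Luc cells with stably integrated Gli1-driven firefly luciferase, 2,000 cells/well, compounds added after 4 hr. Incubated 24 hr at 37C, 5% CO2; luminescence read after 30 min with luciferase reagent at room temperature.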

[9] = qHTS assay to identify small molecule antagonists of the sonic hedgehog signaling (Shh) pathway (AID 1259369; calls by dose curve; also: nearly all actives have a fitted effect of over 45% in size)
Summary of the method: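 NIH/3T3-derived Gli1-Luc reporter cells plated 4 h, dosed with compound, then stimulated with conditioned medium for 24 h at 37 C. Firefly luciferase luminescence read after 30 min with detection reagent at room temperature.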

[10] = molecular target: Estrogen receptor beta (Homo sapiens) (UniProt Q92731); experiment: qHTS assay to identify small molecule agonists of the estrogen receptor beta (ER-beta) signaling pathway (AID 1259377; active = well fitted activation curve with a large enough effect in the signal ratio in the repeat runs, not every such curve was filed as active; the % refers to the signal ratio)
Summary of the method: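 Agonist mode cell assay in GripTite HEK293T cells expressing an ER-beta fusion that drives beta-lactamase from an Upstream Activator Sequence; 16 hr compound exposure at 37C, then 2 h LiveBLAzer B/G FRET substrate at room temperature, fluorescence read-out.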

[11] = molecular target: Estrogen receptor beta (Homo sapiens) (UniProt Q92731); experiment: qHTS assay to identify small molecule antagonists of the estrogen receptor beta (ER-beta) signaling pathway (AID 1259378; active = well fitted inhibition curve with a large enough effect in the signal ratio in the repeat runs, not every such curve was filed as active; the % refers to the signal ratio)
Summary of the method: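 ER-beta-UAS-bla HEK293T (GripTite) cells in 2% charcoal-stripped FBS medium were preincubated 6 hr at 37C, dosed with compound, then stimulated with 1 nM E2 (final) for 16 hr; beta-lactamase reporter read by B/G FRET fluorescence after 2 hr substrate loading.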

[12] = qHTS assay to identify small molecule agonists of the androgen receptor (AR) signaling pathway in the presence of an antagonist - cell viability counter screen (AID 1259379);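 also: MDA-kb2 human breast cancer cells carrying an MMTV luciferase reporter; series mostly up to about 92 µM; nearly all actives have a fitted effect of over 25% in size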
Summary of the method: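 MDA-kb2 cells (MMTV-luciferase, AR/GR), 3,000/well, 5 h attachment, then 3.0 µM nilutamide (final) and compounds at 15 concentrations. Viability by CellTiter-Fluor fluorescence after 16 h at 37 °C, 0% CO2, in the reporter wells.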

[13] = qHTS assay to identify small molecule agonists of the estrogen receptor beta (ER-beta) signaling pathway - cell viability counter screen (AID 1259380); also: nearly all actives have a fitted effect of over 30% in size
Summary of the method: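 ER-beta-UAS-bla HEK293T cells in medium with 2% charcoal-stripped FBS, pre-incubated 6 hr, then treated 16 hr at 37C. Cytotoxicity read in the same wells by CellTiter-Glo luminescence after 30 min at room temperature.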

[14] = qHTS assay to identify small molecule antagonists of the estrogen receptor beta (ER-beta) signaling pathway - cell viability counter screen (AID 1259382); also: series mostly up to about 92 µM; nearly all actives have a fitted effect of over 55% in size
Summary of the method: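 ER-beta-UAS-bla HEK293T cells in 2% charcoal-stripped FBS medium, treated with compound plus 1 nM 17-beta-estradiol for 16 h at 37C. Viability read by CellTiter-Glo luminescence after 30 min at room temperature in the same wells.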

[15] = molecular target: Estrogen receptor (Homo sapiens) (UniProt P03372); experiment: qHTS assay to identify small molecule agonists of the estrogen receptor alpha (ER-alpha) signaling pathway in the presence of an antagonist (AID 1259383; calls by dose curve; also: top concentration of the series differs between compounds; nearly all actives have a fitted effect of over 15% in size)
Summary of the method: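 VM7Luc4E2 cells express endogenous full-length ER-alpha with an ERE-luciferase reporter and were hormone-deprived for 5 days. Compounds at 15 concentrations were added with 10.0nM ICI-182,780 for 22hr at 37C. Luminescence was read with ONE-Glo.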

[16] = qHTS assay to identify small molecule agonists or antagonists of the thyroid stimulating hormone receptor (TSHR) signaling pathway - wild type cell line counter screen (AID 1259384; calls by dose curve)
Summary of the method: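 Wild-type HEK293 cells were plated 18 h at 37 C/5% CO2, pin-dosed with compound plus Ro20-1724 medium, held 30 min at room temperature, then given cAMP-d2 and anti-cAMP-cryptate; fluorescence was read after 1 h. Fifteen concentrations, triplicate.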

[17] = molecular target: Thyrotropin receptor (Homo sapiens) (UniProt P16473); experiment: qHTS assay to identify small molecule antagonists of the thyroid stimulating hormone receptor (TSHR) signaling pathway (AID 1259385; calls by dose curve; also: nearly all actives have a fitted effect of over 20% in size)
Summary of the method: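 TSHR-HEK293 cells were plated and held 18 h at 37C/5% CO2, then given compound plus Ro20-1724 and stimulated with TSH at 1.5 ng/mL final. After 30 min at room temperature, cAMP was detected with cAMP-d2/anti-cAMP-cryptate (1 h) by fluorescence.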

[18] = qHTS assay to identify small molecule agonists of the estrogen receptor alpha (ER-alpha) signaling pathway in the presence of an antagonist - cell viability counter screen (AID 1259386);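 also: series mostly up to about 92 µM; cells exposed to compounds for 22 h at 37 °C before the viability read; nearly all actives have a fitted effect of over 30% in size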
Summary of the method: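 Cell viability in VM7Luc4E2 cells (endogenous full-length ER-alpha) measured by CellTiter-Fluor fluorescence in the same wells as the luciferase screen. Cells pre-cultured 5 days in charcoal-stripped serum, then treated 22 h with compounds at 15 concentrations plus 10.0nM ICI-182,780.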
% is scaled to controls: 0 for no effect and ±100 for the full control effect.

Thyrotropin receptor (Homo sapiens), sequence (P16473 whole entry, looked up): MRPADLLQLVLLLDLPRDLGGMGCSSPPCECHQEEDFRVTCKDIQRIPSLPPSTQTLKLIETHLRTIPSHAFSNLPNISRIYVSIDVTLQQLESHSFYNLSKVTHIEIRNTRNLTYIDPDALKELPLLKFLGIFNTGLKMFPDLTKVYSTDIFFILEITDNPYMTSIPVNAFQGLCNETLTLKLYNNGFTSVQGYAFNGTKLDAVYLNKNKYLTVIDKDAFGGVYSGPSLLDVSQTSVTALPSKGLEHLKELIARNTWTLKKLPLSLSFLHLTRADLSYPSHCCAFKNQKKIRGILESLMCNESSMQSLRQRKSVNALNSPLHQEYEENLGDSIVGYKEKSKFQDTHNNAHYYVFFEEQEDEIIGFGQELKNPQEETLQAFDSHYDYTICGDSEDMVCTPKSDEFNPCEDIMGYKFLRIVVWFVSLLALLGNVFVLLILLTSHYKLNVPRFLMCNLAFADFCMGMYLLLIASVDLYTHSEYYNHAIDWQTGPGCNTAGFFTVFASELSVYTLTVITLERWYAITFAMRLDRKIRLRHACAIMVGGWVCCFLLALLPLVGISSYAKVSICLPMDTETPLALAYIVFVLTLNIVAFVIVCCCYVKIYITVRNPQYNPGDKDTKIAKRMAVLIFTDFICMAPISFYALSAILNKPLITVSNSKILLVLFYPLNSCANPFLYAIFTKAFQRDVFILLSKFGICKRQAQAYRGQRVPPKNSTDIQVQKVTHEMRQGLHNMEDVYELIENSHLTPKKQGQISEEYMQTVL
Estrogen receptor beta (Homo sapiens), sequence (Q92731 whole entry, looked up, the tested form may be a part): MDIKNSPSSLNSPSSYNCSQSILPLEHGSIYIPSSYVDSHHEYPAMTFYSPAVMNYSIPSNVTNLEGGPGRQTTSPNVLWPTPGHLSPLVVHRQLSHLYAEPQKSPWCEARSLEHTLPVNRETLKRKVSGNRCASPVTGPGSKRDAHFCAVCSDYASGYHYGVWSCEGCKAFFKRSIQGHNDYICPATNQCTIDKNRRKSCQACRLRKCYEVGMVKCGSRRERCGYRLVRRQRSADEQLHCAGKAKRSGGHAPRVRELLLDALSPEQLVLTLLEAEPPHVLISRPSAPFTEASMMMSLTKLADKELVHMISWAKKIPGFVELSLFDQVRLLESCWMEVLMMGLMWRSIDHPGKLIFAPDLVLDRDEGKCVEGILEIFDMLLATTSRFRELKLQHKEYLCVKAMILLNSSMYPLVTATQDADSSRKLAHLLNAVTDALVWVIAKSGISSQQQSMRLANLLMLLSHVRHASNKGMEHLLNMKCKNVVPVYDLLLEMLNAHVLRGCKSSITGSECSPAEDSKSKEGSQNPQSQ
Estrogen receptor (Homo sapiens), sequence (P03372 whole entry, looked up): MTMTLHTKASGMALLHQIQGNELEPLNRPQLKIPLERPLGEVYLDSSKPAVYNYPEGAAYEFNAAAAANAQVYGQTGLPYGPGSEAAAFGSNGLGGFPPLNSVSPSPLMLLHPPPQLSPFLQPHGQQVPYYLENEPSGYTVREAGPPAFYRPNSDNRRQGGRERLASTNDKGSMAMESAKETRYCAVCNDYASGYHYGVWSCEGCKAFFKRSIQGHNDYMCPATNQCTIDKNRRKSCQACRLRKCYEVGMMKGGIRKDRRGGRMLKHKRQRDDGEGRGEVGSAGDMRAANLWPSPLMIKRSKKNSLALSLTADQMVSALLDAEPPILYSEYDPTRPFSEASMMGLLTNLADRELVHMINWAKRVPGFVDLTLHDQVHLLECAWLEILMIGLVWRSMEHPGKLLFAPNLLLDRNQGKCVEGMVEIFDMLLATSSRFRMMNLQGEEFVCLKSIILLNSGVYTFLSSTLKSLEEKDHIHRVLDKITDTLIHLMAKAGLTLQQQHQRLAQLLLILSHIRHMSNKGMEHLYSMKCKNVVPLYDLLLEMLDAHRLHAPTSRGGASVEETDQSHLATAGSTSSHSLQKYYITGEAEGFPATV

N=c1nc(N2CCCCC2)cc(N)n1O
inactive: Potency [1] | outcome [2] | Potency [3] | Potency [4] | outcome [5] | Potency [6] | Potency [7] | outcome [8] | Potency [9] | outcome [10] | outcome [11] | Potency [12] | Potency [13] | Potency [14] | Potency [15] | outcome [16] | Potency [17] | Potency [18]

O=C1CCCN1C1CCCCC1
inactive: Potency [1] | outcome [2] | Potency [4] | outcome [5] | Potency [6] | Potency [7] | outcome [8] | Potency [12] | Potency [13] | Potency [14] | Potency [15] | outcome [16] | Potency [17] | Potency [18]

NCCc1cnc[nH]1
inactive: Potency [1] | Potency [4] | outcome [5] | Potency [6] | Potency [7] | outcome [8] | Potency [9] | outcome [10] | outcome [11] | Potency [12] | Potency [13] | Potency [14] | outcome [16] | Potency [17] | Potency [18]

COC(=O)NN
inactive: Potency [1] | outcome [2] | Potency [4] | outcome [5] | Potency [6] | Potency [7] | outcome [8] | Potency [9] | outcome [10] | outcome [11] | Potency [12] | Potency [13] | Potency [14] | Potency [15] | Potency [17] | Potency [18]

N[C@H](C(=O)O)c1ccc(O)cc1
inactive: activity change, negative = inhibition [2] 12.1% [at 19 µM] | activity change, negative = inhibition [4] -0.75% [at 19 µM] | activity change, negative = cytotoxicity [5] -1.63% [at 19 µM] | viability change, negative = cytotoxic [6] -2.17% [at 19 µM] | Potency [7] | activity change [8] -0.267% [at 18.9 µM] | Potency [9] | activity change, negative = cytotoxicity [12] 0.253% [at 19 µM] | activity change, negative = cytotoxicity [13] 9.39% [at 19 µM] | activity change, negative = cytotoxicity [14] 3.71% [at 19 µM] | activation [15] 0.585% [at 19 µM] | cAMP activity change [16] 3.37% [at 18.9 µM] | activity change, negative = inhibition [17] -2.34% [at 19 µM] | activity change, negative = cytotoxicity [18] 3.8% [at 19 µM]

CC(C(=O)O)c1ccc(CC2CCCC2=O)cc1 (stereo not drawn)
inactive: Potency [1] | outcome [2] | Potency [4] | outcome [5] | Potency [6] | Potency [7] | outcome [8] | outcome [10] | outcome [11] | Potency [12] | Potency [13] | Potency [14] | Potency [15] | outcome [16] | Potency [18]

CCCCCOC(=O)CCCCC
inactive: Potency [1] | outcome [2] | Potency [4] | outcome [5] | Potency [6] | Potency [7] | Potency [9] | Potency [12] | Potency [13] | Potency [14] | Potency [15] | Potency [18]

CN1C(=O)N(C)C(O)C1O (stereo not drawn)
inactive: Potency [1] | outcome [2] | Potency [4] | outcome [5] | Potency [6] | Potency [7] | outcome [8] | Potency [9] | outcome [10] | outcome [11] | Potency [12] | Potency [13] | Potency [14] | Potency [15] | outcome [16] | Potency [17] | Potency [18]

C1CN(CCOCCN2CCOCC2)CCO1
inactive: Potency [1] | outcome [2] | Potency [4] | outcome [5] | Potency [6] | Potency [7] | outcome [8] | Potency [9] | outcome [10] | outcome [11] | Potency [12] | Potency [13] | Potency [14] | Potency [15] | outcome [16] | Potency [17] | Potency [18]
